Screening data: PubChem BioAssay, Broad Institute
aSyn 5UTR act = Activators via SNCA 5'UTR binding, MLPCN | alpha-synuclein 5'UTR reporter, activators screen | activity score, % (tested at 7.5 µM), hits read low | hit rate 7.1% among 300,000 | AID 1814; in the data active = activity score below about -60%
Starred values were filed as active, the others as inactive. These entries were drawn from the full list.

`COc1ccc(Cc2nc3ccc(C(=O)NCCCSC)cc3o2)cc1OC` gave aSyn 5UTR act -99*.
For CC1CCCC2(C1)NC(=S)c1c(sc3c1CCCC3)N2 (stereo not given) the results were aSyn 5UTR act -63*.
For CCOc1ccc(N/C(C)=C/C(=O)c2ccc3c(c2)OCCO3)cc1 the results were aSyn 5UTR act -204*.
`O=C(/C=C/c1ccc(Cl)cc1Cl)c1ccc[nH]1` gave aSyn 5UTR act -139*.
`CC(NC(=O)NC(=O)c1ccc(Cl)cc1Cl)C1CC1` (stereo not given) gave aSyn 5UTR act -70*.
`CCCc1cc(C(=O)N/N=C/c2cccn2C)cs1` gave aSyn 5UTR act -72*.
O=[N+]([O-])c1ccc(NCc2ccccc2)nc1 was read as aSyn 5UTR act -67*.
Screening Cc1cc(C)c2c(c1)C(=O)/C(=C/c1ccc(C(=O)O)cc1)CC2 returned aSyn 5UTR act -79*.
COC(=O)c1c(-c2ccc(F)cc2)csc1NC(=O)C1CCCO1 (stereo not given) was read as aSyn 5UTR act -85*.
CC(=O)c1c(C)[nH]c(C(=O)NCCC2=CCCCC2)c1C was read as aSyn 5UTR act -156*.
Screening O=c1nc2c(-c3ccccc3F)n[nH]n2c2ccccc12 returned aSyn 5UTR act -146*.
Screening O=C(Nc1nccc(-c2cccs2)n1)c1cccs1 returned aSyn 5UTR act -92*.
`CCN(CC)C(=O)C(C)N(C#N)c1nc(Cl)nc(N(C)C)n1` (stereo not given) gave aSyn 5UTR act -122*.
Cc1ccc(OCc2ccc(-c3ccccc3)cc2)c([N+](=O)[O-])n1 was read as aSyn 5UTR act -84*.
`CCCCCCCCCCn1ccc(=N)cc1` gave aSyn 5UTR act 106.
`CN(C)/C=C/C(=O)/C=C/c1ccc(Cl)cc1` gave aSyn 5UTR act -180*.
CCn1cc([N+](=O)[O-])c(C(=O)Nc2ccc3c(c2)OCCO3)n1 was read as aSyn 5UTR act -69*.
For O=C(CC1CCCC1)Nc1nc2ccccc2[nH]1 the results were aSyn 5UTR act -123*.
Screening CSc1cccc(NC(=O)c2cnccn2)c1 returned aSyn 5UTR act -69*.
Screening N#Cc1ccsc1NC(=O)CCc1ccccc1 returned aSyn 5UTR act -81*.
For c1ccc(Nc2nc(CSc3ncn[nH]3)cs2)cc1 the results were aSyn 5UTR act -135*.
Screening O=c1c(Cl)c(NCCCO)cnn1-c1nc2ccccc2[nH]1 returned aSyn 5UTR act -232*.
`CN(C)C(=O)c1ccc(-c2cc(C(F)(F)F)nn2C)s1` gave aSyn 5UTR act -152*.
`O=C(NC(=S)Nc1ccccc1)c1ccc(-c2ccccc2)cc1` gave aSyn 5UTR act -102*.
For C/C(=N\NC(=O)c1ccc(O)cc1)c1cccc(NC(=O)c2ccc(Cl)cc2)c1 the results were aSyn 5UTR act -161*.
O=c1oc2ccccc2cc1-c1nc(-c2ccccc2)no1 was read as aSyn 5UTR act -131*.
For Clc1ccc(OCc2nc(-c3ccncc3)no2)c(Cl)c1 the results were aSyn 5UTR act -132*.
Screening Cc1ccc(-c2nc3ccccc3s2)cc1S(=O)(=O)N1CCCC1 returned aSyn 5UTR act -63*.
Screening Cc1c(C(=O)OC2CCC(C)CC2)[nH]c2c1C(=O)CCC2 (stereo not given) returned aSyn 5UTR act -79*.
Cc1c(C(=O)O)cnc2cc(-c3ccc(Cl)cc3)nn12 was read as aSyn 5UTR act -71*.
`O/N=C\c1ccc(-c2ccccc2)o1` gave aSyn 5UTR act -112*.
`Cc1c(C(=O)O)cccc1-c1ccc(/C=N/n2cnnc2)o1` gave aSyn 5UTR act -79*.
`CCCc1ccc(-c2ccc(F)c(N)c2)nc1` gave aSyn 5UTR act 99.
CCc1ccc(NC(=O)c2sccc2-n2cccc2)cc1 was read as aSyn 5UTR act -64*.
For Cc1ccc(-c2ccc(SCC(=O)NCC3CCCO3)nn2)cc1 (stereo not given) the results were aSyn 5UTR act -85*.
For Cc1c(C(=S)Nc2ccccc2)cnn1-c1ccccc1 the results were aSyn 5UTR act -108*.
Screening CC1(C)CCc2cc(-c3ccn(S(=O)(=O)c4ccccc4Cl)n3)ccc2O1 returned aSyn 5UTR act -84*.
COc1cc2nc(Nc3ccc(C)c(Cl)c3)nc(N)c2cc1OC was read as aSyn 5UTR act 99.
`COc1ccc(-c2nc3cccc(C)n3c2NCC2CCCO2)cc1O` (stereo not given) gave aSyn 5UTR act -99*.
COc1ccc(/C=C2\SC(=O)N(CCNC(=O)Cn3cnnn3)C2=O)cc1 was read as aSyn 5UTR act -187*.
For O=C(c1ccco1)N1CCCC(Nc2ccc3c(c2)OCCO3)C1 (stereo not given) the results were aSyn 5UTR act -79*.
COc1cccc(C(=O)Nc2ccc(F)c(F)c2F)c1 was read as aSyn 5UTR act -170*.
O=C(CC(Nc1ccc(F)cc1)C(=O)O)c1ccccc1 (stereo not given) was read as aSyn 5UTR act -171*.
`S=C(c1ccc(-c2ccccc2Cl)o1)N1CCOCC1` gave aSyn 5UTR act -137*.
`COc1ccccc1CNc1ccc2c(c1)CCC2` gave aSyn 5UTR act -82*.
c1cncc(CSc2ccc(-c3ccc4c(c3)OCO4)nn2)c1 was read as aSyn 5UTR act -109*.
